Results as given in ChEMBL document CHEMBL3988442, “University of Dundee, Small-Polar-MMV Screening Library” (2021).

Target: T1, Aspartate--tRNA(Asp/Asn) ligase (Mycobacterium tuberculosis (strain ATCC 25618 / H37Rv)) (UniProt P9WFW3); note: in the data most compounds retested in dose-response had high values
T1 sequence (whole entry): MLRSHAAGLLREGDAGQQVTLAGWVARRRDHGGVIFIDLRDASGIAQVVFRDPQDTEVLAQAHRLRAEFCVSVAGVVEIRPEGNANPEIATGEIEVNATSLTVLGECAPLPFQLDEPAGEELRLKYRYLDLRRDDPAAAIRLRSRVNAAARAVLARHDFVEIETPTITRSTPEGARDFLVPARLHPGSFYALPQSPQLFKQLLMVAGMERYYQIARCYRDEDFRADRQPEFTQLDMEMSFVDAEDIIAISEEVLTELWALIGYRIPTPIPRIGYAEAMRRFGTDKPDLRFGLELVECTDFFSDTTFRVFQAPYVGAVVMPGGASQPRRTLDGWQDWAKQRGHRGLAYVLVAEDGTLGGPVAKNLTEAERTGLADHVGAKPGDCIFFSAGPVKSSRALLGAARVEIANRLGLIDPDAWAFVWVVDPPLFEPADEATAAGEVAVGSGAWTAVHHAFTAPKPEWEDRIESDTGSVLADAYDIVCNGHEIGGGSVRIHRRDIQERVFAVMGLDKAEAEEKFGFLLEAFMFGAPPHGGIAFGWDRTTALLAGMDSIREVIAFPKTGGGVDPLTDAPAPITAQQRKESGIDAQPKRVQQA
Test: Assay for Asp RNA synthetase-1 from Mycobacterium tuberculosis
Assay type: functional
Parameters: scale not given: direction of the effect not stated beside the values
Conditions: 30 µM

| Structure (SMILES) | Percent Effect [%] |
| --- | --- |
| CN(Cc1ccc(F)cc1)C(=O)CN1CCOC(Cn2cncn2)C1 (stereo not drawn) | 3.63 |
| Cc1ccoc1C(=O)N1C[C@H]2CCC[C@@]2(COCc2ccncc2)C1 | 6.22 |
| CCCc1nc(CN2CCCC(Cn3cncn3)C2)no1 (stereo not drawn) | -3.39 |
| O=C(c1ccccn1)N1CCCC(c2nccn2Cc2ccncc2)C1 (stereo not drawn) | 6.99 |
| CCNc1nc2c(s1)C(=O)CN(C(=O)NCCc1ccccc1)C2 | 2.72 |
| O=C(NCCC(=O)N1CCCc2ccccc21)c1c(O)cc(F)cc1F | -3.63 |
| CN(C)C(=O)c1ccc2c(c1)N(C)C(CC(=O)NCCC(C)(C)C)CO2 (stereo not drawn) | 0.279 |
| Cc1cc(C)n(CC2CCCN2C(=O)Cc2c(C)noc2C)n1 (stereo not drawn) | 7.79 |
| O=C(NCCn1ccnc1)c1cccc(F)c1 | 3.65 |
| Cc1cc(C)c(CNC(=O)N2CCN(c3cnccn3)CC2)c(=O)[nH]1 | -0.167 |
| O=C(NCc1ccco1)[C@H]1C[C@H]2OCC[C@H]2N(S(=O)(=O)C2CC2)C1 | 0.786 |
| CC(NC(=O)NCCCO)c1ccc2c(c1)OCCO2 (stereo not drawn) | 0.291 |
| COc1ccc(NC(=O)CNc2cccc3c2CCCC3)c(OC)c1 | 1 |
| O=C(CCOc1ccc(Cl)cc1)N1CCN(c2cnccn2)CC1 | 0.879 |
| CC(=O)Nc1cccc(C(=O)Nc2cnc3n2CCCC3)c1 | 2.26 |
| Cn1cc(C2CCCN2Cc2csc(-c3ccsc3)n2)cn1 (stereo not drawn) | 7.77 |
| c1cnn(CC2CCCN2c2ncnc3sccc23)c1 (stereo not drawn) | 5.36 |
| CCCc1cc(C(=O)N2CCCC2c2cccnc2)[nH]n1 (stereo not drawn) | 3.74 |
| O=C(c1cn(-c2cc(N3CCOCC3)ncn2)cn1)N1CCSCC1 | -0.834 |
| CN(C)C(=O)[C@H]1C[C@@H]2CN(S(=O)(=O)Cc3ccccc3)C[C@H]1O2 | 3.99 |
| O=C(CN1CCCC1Cn1cncn1)NCCOc1cccc(F)c1 (stereo not drawn) | -0.983 |

Target: Shiga toxin 2 (Escherichia coli O157:H7) (UniProt P09385+P09386)
Test: E. coli 0.157:H7 Shiga Toxin SOP - stx2 screening assay
Assay type: functional
Parameters: scale not given: direction of the effect not stated beside the values
Conditions: 30 µM

| Structure (SMILES) | Percent Effect [%] |
| --- | --- |
| CCc1nc(C2CCCN2C(=O)c2ncoc2CC)no1 (stereo not drawn) | 4.73 |
| Cc1cnc(N2C[C@H]3C[C@H](C(=O)N(C)C)[C@@H](C2)O3)nc1 | -23.4 |
| Cc1cc(N2CCC(CC(N)=O)CC2)nc(-c2ccncc2)n1 | 0.525 |
| CCc1nnc2n1CCN(C(=O)CN(C)Cc1ccccc1)C2 | 15.9 |
| Cc1cc(C)c(CNC(=O)N(C)Cc2sccc2C)c(=O)[nH]1 | 33.8 |
| CN1CCCc2cc(NC(=O)N3CCOC(C(N)=O)C3)ccc21 (stereo not drawn) | -77.6 |
| CS(=O)(=O)NC[C@]12COC[C@H]1CN(CC1CCCC1)C2 | 6.37 |
| Cc1cnn(CC2CCCCN2CCC(=O)Nc2cc(C)on2)c1 (stereo not drawn) | 5.5 |
| CC(C)c1nn(C)c(N(C)C)c1CNCc1ccccc1CN(C)C | 23.7 |
| CCc1ccc(CNC(=O)N2CCN(Cc3cc(C)no3)CC2)s1 | 27 |
| CC(C)CCC(=O)NC(C)c1nnc2n1CCCCC2 (stereo not drawn) | -17.4 |
| CC(C)n1[nH]c(=O)c2c1NC(=O)CC2c1cccc(OC(F)F)c1 (stereo not drawn) | -12.1 |
| CCCS(=O)(=O)N1CCO[C@H]2[C@H](OCc3ccccn3)CC[C@@H]21 | -8.66 |
| C1CC(c2noc(C3CC3)n2)CN(Cc2noc(C3CC3)n2)C1 (stereo not drawn) | 6.22 |
| Cc1noc2nc(C3CCN(CC4=CCCOC4)CC3)cc(C(F)F)c12 | -23.1 |
| CC(C)CN1C[C@H]2CCN(Cc3cccnc3)CC[C@H]2S1(=O)=O | 4.22 |

| Structure (SMILES) | Percent Effect [%] |
| --- | --- |
| CCN(C)c1ncnc2c1CCN(Cc1csc(C)n1)CC2 | -3.16 |
| Cc1cc(NC(=O)NCc2ccccc2OC(F)F)n(C)n1 | -10.5 |
| Cc1nc(CN2CCCCC2Cn2cncn2)nc2ccccc12 (stereo not drawn) | -15.2 |
| CN(Cc1ccc(F)cc1)C(=O)CN1CCOC(Cn2cncn2)C1 (stereo not drawn) | -0.222 |
| Cc1ccoc1C(=O)N1C[C@H]2CCC[C@@]2(COCc2ccncc2)C1 | -14.5 |
| CCCc1nc(CN2CCCC(Cn3cncn3)C2)no1 (stereo not drawn) | -26.6 |
| O=C(c1ccccn1)N1CCCC(c2nccn2Cc2ccncc2)C1 (stereo not drawn) | 4.41 |
| CCNc1nc2c(s1)C(=O)CN(C(=O)NCCc1ccccc1)C2 | -10.6 |
| O=C(NCCC(=O)N1CCCc2ccccc21)c1c(O)cc(F)cc1F | -9.36 |
| CN(C)C(=O)c1ccc2c(c1)N(C)C(CC(=O)NCCC(C)(C)C)CO2 (stereo not drawn) | 5.86 |
| Cc1cc(C)n(CC2CCCN2C(=O)Cc2c(C)noc2C)n1 (stereo not drawn) | 9.09 |
| O=C(NCCn1ccnc1)c1cccc(F)c1 | 24.2 |
| Cc1cc(C)c(CNC(=O)N2CCN(c3cnccn3)CC2)c(=O)[nH]1 | 9.86 |
| O=C(NCc1ccco1)[C@H]1C[C@H]2OCC[C@H]2N(S(=O)(=O)C2CC2)C1 | -24.1 |
| CC(NC(=O)NCCCO)c1ccc2c(c1)OCCO2 (stereo not drawn) | -10.2 |
| COc1ccc(NC(=O)CNc2cccc3c2CCCC3)c(OC)c1 | -28.6 |
